# Measurements published in the supplement of paper PMC7411640.
# Structures can show the parent of a compound that is named as a salt.
# System: MDA-MB-468
# Test: phospho-S6 immunofluorescence (DAPI-normalised), per-plate z-score; higher = higher phospho-S6 signal (less pathway suppression)
# Conditions: 24 h
# Procedure: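 GPCR-targeted compound library (MedChemExpress HY-L006) tested on MDA-MB-468 PTEN-null TNBC cells in 384-well plates at 0.1, 1 or 10 uM, combined with vehicle, GDC0941 450 nM or lapatinib 1 uM, for 24 h. Phospho-S6 (S240/244) immunofluorescence normalised to DAPI and expressed as a per-plate z-score; values are the mean of biological triplicates.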
Compound,phospho-S6 immunofluorescence (z-score) (co-treatment: GDC0941 450 nM),phospho-S6 immunofluorescence (z-score) (co-treatment: lapatinib 1 uM),phospho-S6 immunofluorescence (z-score) (co-treatment: vehicle)
CNC(=O)[C@H]1O[C@@H](n2cnc3c(NCc4cccc(I)c4)nc(Cl)nc32)[C@H](O)[C@@H]1O (compound 10 µM),-1.27,-1.18,-2.34
Cc1cc(C(C)(C)C)cc(C)c1CC1=NCCN1 [Xylometazoline (hydrochloride)] (compound 10 µM),0.43,-0.12,-0.38
CC(C)c1cc(-c2ccc(F)c3ccccc23)nc(N)n1 (compound 10 µM),-1.03,1.27,1.08
Clc1cccc(Cl)c1NC1=NCCN1 [Clonidine (hydrochloride)] (compound 10 µM),0.37,0.75,1.03
COc1nc(C)cnc1NS(=O)(=O)c1cccnc1-c1ccc(-c2nnco2)cc1 [Zibotentan] (compound 10 µM),-2.05,-0.19,-2.06
CN/C(=N\CCSCc1nc[nH]c1C)NC#N [Cimetidine] (compound 10 µM),0.86,0.64,-0.63
CC(C)NCC(O)COc1ccc(CC(N)=O)cc1 (stereo not drawn) [Atenolol] (compound 10 µM),0.35,1.32,0.52
C/C(=N\NC(=O)C(NC(=O)c1ccccc1)c1n[nH]c(=O)c2ccccc12)c1cccc(Br)c1 (stereo not drawn) (compound 10 µM),0.96,0.13,0.95
CC(C)(Cc1ccc2ccccc2c1)NC[C@@H](O)COc1cccc(Cl)c1C#N (compound 10 µM),-3.37,-8.76,-10.1
O=C(O)CCCN1CCC(O[C@@H](c2ccc(Cl)cc2)c2ccccn2)CC1 [Bepotastine (Beslilate)] (compound 10 µM),-0.72,-0.17,0.56
CNC[C@H](O)c1ccc(O)c(O)c1 [L-Epinephrine (Bitartrate)] (compound 10 µM),0.93,2.5,-0.23
c1ccc2c(c1)OCC(CN1CCCCC1)O2 (stereo not drawn) [Piperoxan (hydrochloride)] (compound 10 µM),0.28,0.61,0.8
CC(ONC(=O)c1cc(C(F)(F)F)cc(C(F)(F)F)c1)C(=O)Nc1ccc(Cl)cc1 (stereo not drawn) (compound 10 µM),-3.03,-1.73,-2.5
COc1ccc(CNC(=O)c2cc(-c3cncc(C)c3)ncc2-c2nccs2)nc1OC (compound 10 µM),-0.61,-0.5,0.26
CN1CC2c3ccccc3Oc3ccc(Cl)cc3C2C1 (stereo not drawn) [Asenapine (maleate)] (compound 10 µM),0.37,-1.57,-0.61
C[C@]12CCC(=O)C=C1CC[C@@H]1[C@@H]2CC[C@@]2(C)[C@H]1CC[C@]2(O)C(=O)CO [Cortodoxone] (compound 10 µM),-0.95,1.37,-0.43
COC(=O)N(C)c1c(N)nc(-c2nn(Cc3ccccc3F)c3ncccc23)nc1N [Riociguat] (compound 10 µM),-0.84,0.03,-0.56
CC(C)[N+]1(C)[C@@H]2CC[C@H]1C[C@@H](OC(=O)C(CO)c1ccccc1)C2 (stereo partly drawn) [Ipratropium (bromide)] (compound 10 µM),-0.02,0.28,-0.61
CCNC1(C(N)=O)CCN(c2ncnc3c2nc(-c2ccccc2Cl)n3-c2ccc(Cl)cc2)CC1 [Otenabant] (compound 10 µM),-1.75,-2.03,-0.02
COc1cc2c(cc1OC)CN(C(=O)[C@@H](NCc1ccncc1)C(C)(C)C)CC2 (compound 10 µM),0.85,0.87,-0.05
CCOc1cc(N)c(Cl)cc1C(=O)NCC1CN(Cc2ccc(F)cc2)CCO1 (stereo not drawn) [Mosapride (citrate)] (compound 10 µM),0.76,0.46,0.79
CCC1(c2c[nH]cn2)Cc2ccccc2C1 [Atipamezole (hydrochloride)] (compound 10 µM),-0.61,0.37,1.24
Clc1ccc2c(c1)CCc1cccnc1C2=C1CCNCC1 [Desloratadine] (compound 10 µM),-0.48,-1.96,0.51
CC(C)(C)NC[C@H](O)COc1nsnc1N1CCOCC1 [(S)-Timolol (Maleate)] (compound 10 µM),-0.17,0.33,-0.06
N=C(N)NCCC[C@@H](NC(=O)[C@@H]1CCCN1C(=O)[C@@H]1CSSCCC(=O)N[C@@H](Cc2ccc(O)cc2)C(=O)N[C@@H](Cc2ccccc2)C(=O)N[C@@H](CCC(N)=O)C(=O)N[C@@H](CC(N)=O)C(=O)N1)C(=O)NCC(N)=O [Desmopressin (Acetate)] (compound 10 µM),0.16,-0.21,-0.41
CC(C)C[C@H](NC(=O)[C@H](CC(C)C)NC(=O)[C@H](Cc1ccccc1)NC(=O)[C@@H](N)CO)C(=O)N[C@@H](CCCN=C(N)N)C(=O)N[C@@H](CC(N)=O)C(=O)O (compound 10 µM),-1.01,-0.25,0.03

Compound,phospho-S6 immunofluorescence (z-score) (co-treatment: GDC0941 450 nM),phospho-S6 immunofluorescence (z-score) (co-treatment: lapatinib 1 uM),phospho-S6 immunofluorescence (z-score) (co-treatment: vehicle)
CNCCc1ccccn1 [Betahistine (dihydrochloride)] (compound 10 µM),-1.02,0.1,-0.72
CCCCc1ncc(/C=C(\Cc2cccs2)C(=O)O)n1Cc1ccc(C(=O)O)cc1 [Eprosartan (mesylate)] (compound 10 µM),0.37,0.05,0.01
O=C(O)COc1cccc(CN(Cc2ccc(-n3cccn3)cc2)S(=O)(=O)c2cccnc2)c1 [Taprenepag] (compound 10 µM),-0.91,0.34,-0.73
CCC(=O)OCC(=O)[C@@]1(OC(=O)CC)[C@@H](C)C[C@H]2[C@@H]3CCC4=CC(=O)C=C[C@]4(C)[C@@]3(F)[C@@H](O)C[C@@]21C [Betamethasone dipropionate] (compound 10 µM),-0.51,-0.45,0.82
O=C(CN1C(=O)C2(CCCC2)NC[C@H]1c1cc(F)cc(F)c1)Nc1ccc2c(c1)C[C@@]1(C2)C(=O)Nc2ncccc21 [MK-3207 (Hydrochloride)] (compound 10 µM),-0.51,-0.06,-0.48
"Brc1c(NC2=NCCN2)ccc2nccnc12 [UK 14,304 (tartrate)] (compound 10 µM)",0.91,1.2,0.14
COC(c1ccccc1)(c1ccccc1)[C@H](Oc1nc(C)cc(C)n1)C(=O)O [Ambrisentan] (compound 10 µM),1.18,0.5,-0.07
C[N+]1(C)CCC(=C(c2ccccc2)c2ccccc2)CC1 [Diphenmanil (methylsulfate)] (compound 10 µM),0.46,0.06,0.8
Cc1cc(C)nc(NS(=O)(=O)c2ccc(NC(=S)NC(=O)COc3ccc(Br)cc3Cl)cc2)n1 (compound 10 µM),0.46,-0.41,0.28
CCCc1nc(C(C)(C)O)c(C(=O)O)n1Cc1ccc(-c2ccccc2-c2nnn[nH]2)cc1 [Olmesartan] (compound 10 µM),0.13,0.28,-0.82
CCc1cc2c(cc1CC)CC(NC[C@H](O)c1ccc(O)c3[nH]c(=O)ccc13)C2 [Indacaterol (maleate)] (compound 10 µM),-0.81,-1.41,0.92
C[C@@H](NCCCc1cccc(C(F)(F)F)c1)c1cccc2ccccc12 [Cinacalcet (hydrochloride)] (compound 10 µM),-5.88,-11.2,-9.18
NC[C@H](O)c1ccc(O)c(O)c1 [Norepinephrine (bitartrate monohydrate)] (compound 10 µM),0.52,1.81,0.17
CC(C)(C)C1CCC(N(Cc2ccc(C(=O)NCCC(=O)O)cc2)C(=O)Nc2ccc(OC(F)(F)F)cc2)CC1 (stereo not drawn) (compound 10 µM),-3.4,-4.75,-1.64
CC[C@H](NC(=O)c1c(C)c(-c2ccccc2)nc2ccccc12)c1ccccc1 (compound 10 µM),-4.55,-3.25,-1.64
Cn1c(=O)c2c(ncn2CC(O)CO)n(C)c1=O (stereo not drawn) [Diphylline] (compound 10 µM),-0.54,-0.14,-0.15
COc1cc2c(cc1OC)CC(=O)N(CCCN(C)C[C@H]1Cc3cc(OC)c(OC)cc31)CC2 [Ivabradine (hydrochloride)] (compound 10 µM),-0.44,-0.13,-0.38
CCN(CCCCOC(=O)c1ccc(OC)c(OC)c1)C(C)Cc1ccc(OC)cc1 (stereo not drawn) [Mebeverine (hydrochloride)] (compound 10 µM),0.43,0.05,-0.85
O=C(c1ccc(F)cc1)C1CCN(CCn2c(=O)[nH]c3ccccc3c2=O)CC1 [Ketanserin] (compound 10 µM),-0.64,-0.02,-0.85
O=S(=O)(O)c1cc(O)ccc1O [Ethamsylate] (compound 10 µM),0,-0.05,0.76
CN(C)CCN1C(=O)c2cccc3cc(NC(N)=O)cc(c23)C1=O (compound 10 µM),1.29,7.09,0.12
O=c1cc(C(Cl)(Cl)Cl)oc2ccc(Cl)cc12 (compound 10 µM),0.54,-0.11,0.44
OCCN1CCN(CCCN2c3ccccc3Sc3ccc(C(F)(F)F)cc32)CC1 [Fluphenazine (dihydrochloride)] (compound 10 µM),-3.94,-6.77,-2.87
CCCCc1nc(C)c(CC(=S)N(C)C)c(=O)n1Cc1ccc(-c2ccccc2-c2nnn[nH]2)cc1 [Fimasartan] (compound 10 µM),0.34,1.66,-0.04
NCCCCN(Cc1nc2ccccc2[nH]1)[C@H]1CCCc2cccnc21 [AMD-070 (hydrochloride)] (compound 10 µM),-4.2,-3.44,-3.01
